Data on 40 compounds can be found in PubChem BioAssay (EPA / NIEHS).

Each structure is given as a SMILES string. Active and inactive are the calls of the source. Rule for the calls: active = hit-call score of the fitted dose curve at least 0.9, where 1 is the maximum; inactive = score below 0.9.

The nature of this assay: APR_HepG2_MicrotubuleCSK_1hr: Apredica 1-hour HepG2 Assay for Microtubule CSK Stabilty (AID 2282669). The note with it: HepG2 microtubule cytoskeleton imaging, actives raise or lower the signal. The method, then: APR_HepG2_1hr is a cell-based, multiplexed-readout assay that uses HepG2, a human liver cell line, with measurements taken at 1 hour after chemical dosing in a 384-well plate.APR_HepG2_MicrotubuleCSK_1hr is one of 10 assay component(s) measured or calculated from the APR_HepG2_1hr assay. It is designed to make measurements of protein conformation, a form of conformation reporter, as detected with fluorescence intensity signals by HCS Fluorescent Imaging technology.Data from the assay component APR_HepG2_MicrotubuleCSK_1hr was analyzed into 1 assay endpoint. This assay endpoint, APR_HepG2_MicrotubuleCSK_1hr, was analyzed with bidirectional fitting relative to DMSO as the negative control and baseline of activity. Using a type of conformation reporter, measures of protein for gain or loss-of-signal activity can be used to understand the signaling at the cellular-level. Furthermore, this assay endpoint can be referred to as a primary readout, because this assay has produced multiple assay endpoints where this one serves a signaling function. To generalize the intended target to other relatable targets, this assay endpoint is annotated to the cell morphology intended target family, where the subfamily is cell conformation.
Cells were treated with dimethyl sulfoxide (DMSO) as a solvent control at a final concentration of 0.5% v/v or with compounds in DMSO with a resulting final DMSO concentration of 0.5% v/v. Compound treatment was done at concentrations of 0.39, 0.78, 1.56, 3.12, 6.24, 12.5, 25, 50, 100, and 200 uM in duplicate on each plate. Cells were treated with compounds for 1, 24, or 72 hr. Carbonyl […] m-chloro-phenylhydrazone (CCCP) and taxol were used as positive controls for mitochondrial function and cytoskeletal stability, respectively; DMSO served as the negative control for this experiment. Cells were fixed by the direct addition of 50 uL formaldehyde in Hank's Balanced Salt Solution (HBSS) to a final concentration of 3.7%. After incubation in the fixation medium for 30 min at room temperature (293-298 K), cells were rinsed twice with HBSS and treated with cell permeabilization buffer (16 uL of 0.5% Triton X-100) for 10 min at room temperature (293-298 K) before labeling. For mitochondrial membrane potential and mitochondrial measurements, pre-fixed cells were incubated with 50 uL of MitoTracker Red CMXRos (Invitrogen) at a concentration of 250 nM for 30 min before fixation. In the remaining cases, post-fixed cells were labeled by incubation with a multiplexed mixture of primary antibodies in HBSS for 60 min at room temperature (293-298 K) to detect immunoreactivity of c-Jun (1:500), phospho-histone H3 (1:100), phospho-histone H2A.x (1:200), p53 (1:400), alpha-tubulin (1:200) and Hoechst 33342 (2 ug/mL). Cells were labeled for multiplexed imaging on two separate plates: a) Hoechst 33342, MitoTracker Red, phospho-histone H3, and alpha-tubulin, and b) Hoechst 33342, phospho-histone H2A.x, and c-Jun. A final rinse with HBSS (50 uL) was performed before analysis. The primary and secondary antibodies for the proteins were phospho-histone H3 (rabbit anti-phospho-histone H3 and FITC-donkey anti-rabbit IgG), phospho-histone H2A.x (mouse anti-phospho-histone H2A.x and FITC-donkey anti-mouse IgG), c-Jun (rabbit anti-phospho-c-Jun and Cy3-donkey anti-rabbit IgG), p53 (sheep anti-p53 and Cy5-donkey anti-sheep IgG), alpha-tubulin (mouse anti-alpha-tubulin and Cy5-donkey anti-mouse IgG). These antibodies are available as the CellCiphr HepG2 assay kit (Millipore).Digital images of each well were captured using a Cellomics ArrayScan VTI (Thermo Scientific Cellomics) (0.8 NA objective, 0.63x optical coupler, and XF-93 filter set) at 20x magnification. The images were acquired using the autofocus feature of the ArrayScan instrument, which entails the following steps. First, the camera focuses on channel 1 (Hoechst 33342), where nuclei are identified. Second, a Z offset of 1 um is used for capturing mitochondria (MitoTracker Red). […]
As to `CCC(CC)Nc1c([N+](=O)[O-])cc(C)c(C)c1[N+](=O)[O-]`, the result was inactive.
Regarding `CSc1nnc(C(C)(C)C)c(=O)n1N`, the result was inactive.
Take `CC1(C(=O)Nc2ccc(O)c(Cl)c2Cl)CCCCC1`: the call was inactive.
Same read-out and setting: the entry for `CCc1cccc(CC)c1N(COC)C(=O)CCl` is “inactive”; for `CCCCN(CC)c1c([N+](=O)[O-])cc(C(F)(F)F)cc1[N+](=O)[O-]` it is “inactive”; for `COP(=O)(OC)C(O)C(Cl)(Cl)Cl` (stereo not given) it is “inactive”.
The same measure, in the same setting: the entry for `Cc1cc(C2CC2)nc(Nc2ccccc2)n1` is “inactive”; for `CCC(=NOC/C=C/Cl)C1=C(O)CC(C2CCOCC2)CC1=O` (stereo not given) it is “inactive”; for `CN(C)[C@@H]1C(=O)C(C(N)=O)=C(O)[C@@]2(O)C(=O)C3=C(O)c4c(O)cccc4[C@@](C)(O)[C@H]3[C@H](O)[C@@H]12` it is “inactive”.
On the same count and under the same terms, the entry for `CCCOCC(=Nc1ccc(Cl)cc1C(F)(F)F)n1ccnc1` is “inactive”; for `CNC(=O)ON=C(SC)C(=O)N(C)C` it is “inactive”.
As for `Nc1nc(N)nc(NC2CC2)n1`, the compound was called inactive.
For the compound `CCNc1nc(Cl)nc(NC(C)(C)C#N)n1`, the result was inactive.
Same read-out and setting: the result for `O=C(O)c1cc(Oc2ccc(C(F)(F)F)cc2Cl)ccc1[N+](=O)[O-]` reads “inactive”.
Same read-out and setting: the result for `COc1ccc(C(=CC(=O)N2CCOCC2)c2ccc(Cl)cc2)cc1OC` reads “inactive”; that for `C[N+]1(C)CCCCC1`, “inactive”; that for `Cc1ccn2nc(S(=O)(=O)Nc3c(F)cccc3F)nc2n1`, “inactive”.
Still for that read-out and setting: the entry for `CCOP(=O)(NC(C)C)Oc1ccc(SC)c(C)c1` (stereo not given) is “inactive”.
As for `O=c1ccc(=O)[nH][nH]1`, the compound was classed as inactive.
The same measure, in the same setting: the result for `CCc1cnc(C2=NC(C)(C(C)C)C(=O)N2)c(C(=O)O)c1` (stereo not given) reads “inactive”; that for `C[Si](Cn1cncn1)(c1ccc(F)cc1)c1ccc(F)cc1`, “inactive”; that for `CC(C)[C@H](C(=O)O[C@H](C#N)c1cccc(Oc2ccccc2)c1)c1ccc(Cl)cc1`, “inactive”.
Still for that read-out and setting: the result for `CSc1nc(NC(C)C)nc(NC(C)C)n1` reads “inactive”.
On the same count and under the same terms, the result for `COP(=O)(NC(C)=O)SC` (stereo not given) reads “inactive”.
As for `CNc1cnn(-c2cccc(C(F)(F)F)c2)c(=O)c1Cl`, the compound was classed as inactive.
With `FC(F)C(F)(F)OCC(Cn1cncn1)c1ccc(Cl)cc1Cl` (stereo not given), the call was inactive.
Regarding `CSC1=N[C@@](C)(c2ccccc2)C(=O)N1Nc1ccccc1`, the call was inactive.
As to `CCOP(=S)(OCC)Oc1ccc2c(C)c(Cl)c(=O)oc2c1`, the compound was classed as inactive.
Same read-out and setting: the result for `CON=C(C(=O)OC)c1ccccc1CON=C(C)c1cccc(C(F)(F)F)c1` reads “inactive”; that for `C#CC(C)(C)NC(=O)c1cc(Cl)cc(Cl)c1`, “inactive”.
For orientation: AC50 means the midpoint of the concentration-response curve, whichever way the signal moves. On to `C=C(C)[C@H]1Cc2c(ccc3c2O[C@@H]2COc4cc(OC)c(OC)cc4[C@@H]2C3=O)O1`, for which the concentration at half-maximal activity (AC50) was 4.74 µM (active).
Turning to `CCOP(=S)(OCC)OC(Cl)C(Cl)(Cl)Cl` (stereo not given), the outcome was inactive.
Same read-out and setting: the entry for `CCc1cccc(C)c1N(C(=O)CCl)C(C)COC` (stereo not given) is “inactive”; for `COc1cccc(C(=O)NN(C(=O)c2cc(C)cc(C)c2)C(C)(C)C)c1C` it is “inactive”.
For `CCOP(=S)(OCC)Oc1ccc([N+](=O)[O-])cc1`, the compound was classed as inactive.
Same read-out and setting: the result for `N#CSCSC#N` reads “inactive”; that for `CC[C@H](C)[C@H]1O[C@]2(C=C[C@@H]1C)C[C@@H]1C[C@@H](C/C=C(\C)[C@@H](O[C@H]3C[C@H](OC)[C@@H](O[C@H]4C[C@H](OC)[C@@H](NC)[C@H](C)O4)[C@H](C)O3)[C@@H](C)/C=C/C=C3\CO[C@@H]4[C@H](O)C(C)=C[C@@H](C(=O)O1)[C@]34O)O2`, “inactive”; that for `CCOP(=S)(Oc1cnc(C(C)(C)C)nc1)OC(C)C` (stereo not given), “inactive”.
Same read-out and setting: the entry for `CNC(=O)ON=C(C)SC` is “inactive”; for `CC(C)N(C(=O)SCC(Cl)=C(Cl)Cl)C(C)C` it is “inactive”.
